# Experimental data reported in the supplement of paper PMC4466140.
# B1: unnamed (peptide)
# chain: KWVRRPKLMTPLTFS
# Target: CaNbp2
# Experiment: SPOT peptide array binding signal intensity (averaged, normalized) (arbitrary units (background-subtracted, floor 0; scale differs between SH3 domains)); higher = stronger binding of the SH3 domain to the peptide
# In short: (§1)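 Binding signal is given in arbitrary units that differ between domains and is the normalized, background-subtracted spot intensity averaged across replicates. Each GST-SH3 fusion from one of four yeast species was made in E. coli BL21(DE3), purified on glutathione Sepharose and incubated at 10 μg/ml overnight at 4°C on cellulose-bound synthetic 15-mer peptides in which cysteines were replaced by serines. Detection used anti-GST antibody, an HRP anti-mouse secondary and luminol, followed by imaging and Genespotter quantification.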
row,Binder,SPOT peptide array binding signal intensity
1,B1,757

# Target: CaRvs167
# Experiment: as above
# In short: as §1
row,Binder,SPOT peptide array binding signal intensity
1,B1,162

# Target: CaRvs167-3
# Experiment: as above
# In short: as §1
row,Binder,SPOT peptide array binding signal intensity
1,B1,27.8

# Target: CaSho1
# Experiment: as above
# In short: as §1
row,Binder,SPOT peptide array binding signal intensity
1,B1,522

# Target: CaSla1-D1-D2
# Experiment: as above
# In short: as §1
row,Binder,SPOT peptide array binding signal intensity
1,B1,623

# Target: CaSla1-D3
# Experiment: as above
# In short: as §1
row,Binder,SPOT peptide array binding signal intensity
1,B1,264

# Target: ScAbp1
# Experiment: as above
# In short: as §1
row,Binder,SPOT peptide array binding signal intensity
1,B1,103

# Target: ScBbc1
# Experiment: as above
# In short: as §1
row,Binder,SPOT peptide array binding signal intensity
1,B1,23

# Target: ScBem1-D1
# Experiment: as above
# In short: as §1
row,Binder,SPOT peptide array binding signal intensity
1,B1,91.5

# Target: ScBzz1-D1
# Experiment: as above
# In short: as §1
row,Binder,SPOT peptide array binding signal intensity
1,B1,50.5

# Target: ScBzz1-D2
# Experiment: as above
# In short: as §1
row,Binder,SPOT peptide array binding signal intensity
1,B1,59

# Target: ScCyk3
# Experiment: as above
# In short: as §1
row,Binder,SPOT peptide array binding signal intensity
1,B1,64.5

# Target: ScFus1
# Experiment: as above
# In short: as §1
row,Binder,SPOT peptide array binding signal intensity
1,B1,1090

# Target: ScHof1
# Experiment: as above
# In short: as §1
row,Binder,SPOT peptide array binding signal intensity
1,B1,3.75

# Target: ScHse1
# Experiment: as above
# In short: as §1
row,Binder,SPOT peptide array binding signal intensity
1,B1,1650

# Target: ScLsb1
# Experiment: as above
# In short: as §1
row,Binder,SPOT peptide array binding signal intensity
1,B1,132

# Target: ScLsb2
# Experiment: as above
# In short: as §1
row,Binder,SPOT peptide array binding signal intensity
1,B1,15.5

# Target: ScLsb3
# Experiment: as above
# In short: as §1
row,Binder,SPOT peptide array binding signal intensity
1,B1,166

# Target: ScLsb4
# Experiment: as above
# In short: as §1
row,Binder,SPOT peptide array binding signal intensity
1,B1,32.5

# Target: ScMyo3
# Experiment: as above
# In short: as §1
row,Binder,SPOT peptide array binding signal intensity
1,B1,3.5

# Target: ScMyo5
# Experiment: as above
# In short: as §1
row,Binder,SPOT peptide array binding signal intensity
1,B1,5.25

# Target: ScNbp2
# Experiment: as above
# In short: as §1
row,Binder,SPOT peptide array binding signal intensity
1,B1,818

# Target: ScPex13
# Experiment: as above
# In short: as §1
row,Binder,SPOT peptide array binding signal intensity
1,B1,56.8

# Target: ScRvs167
# Experiment: as above
# In short: as §1
row,Binder,SPOT peptide array binding signal intensity
1,B1,121

# Target: ScSho1
# Experiment: as above
# In short: as §1
row,Binder,SPOT peptide array binding signal intensity
1,B1,1880

# Target: ScSla1-D1-D2
# Experiment: as above
# In short: as §1
row,Binder,SPOT peptide array binding signal intensity
1,B1,735

# Target: ScSla1-D3
# Experiment: as above
# In short: as §1
row,Binder,SPOT peptide array binding signal intensity
1,B1,161

# Target: SpAbp1-D1
# Experiment: as above
# In short: as §1
row,Binder,SPOT peptide array binding signal intensity
1,B1,289

# Target: SpBbc1
# Experiment: as above
# In short: as §1
row,Binder,SPOT peptide array binding signal intensity
1,B1,7

# Target: SpBzz1-D1
# Experiment: as above
# In short: as §1
row,Binder,SPOT peptide array binding signal intensity
1,B1,176

# Target: SpBzz1-D2
# Experiment: as above
# In short: as §1
row,Binder,SPOT peptide array binding signal intensity
1,B1,0.5

# Target: SpCyk3
# Experiment: as above
# In short: as §1
row,Binder,SPOT peptide array binding signal intensity
1,B1,7

# Target: SpHof1
# Experiment: as above
# In short: as §1
row,Binder,SPOT peptide array binding signal intensity
1,B1,158

# Target: SpHof1-2
# Experiment: as above
# In short: as §1
row,Binder,SPOT peptide array binding signal intensity
1,B1,17

# Target: SpHof1-3
# Experiment: as above
# In short: as §1
row,Binder,SPOT peptide array binding signal intensity
1,B1,450

# Target: SpHse1
# Experiment: as above
# In short: as §1
row,Binder,SPOT peptide array binding signal intensity
1,B1,666

# Target: SpLsb1
# Experiment: as above
# In short: as §1
row,Binder,SPOT peptide array binding signal intensity
1,B1,466

# Target: SpLsb4
# Experiment: as above
# In short: as §1
row,Binder,SPOT peptide array binding signal intensity
1,B1,500

# Target: SpMyo1
# Experiment: as above
# In short: as §1
row,Binder,SPOT peptide array binding signal intensity
1,B1,8.75

# Target: SpNbp2
# Experiment: as above
# In short: as §1
row,Binder,SPOT peptide array binding signal intensity
1,B1,558

# Target: SpPex13
# Experiment: as above
# In short: as §1
row,Binder,SPOT peptide array binding signal intensity
1,B1,217

# Target: SpRvs167
# Experiment: as above
# In short: as §1
row,Binder,SPOT peptide array binding signal intensity
1,B1,34.2

# Target: SpSla1-D1-D2
# Experiment: as above
# In short: as §1
row,Binder,SPOT peptide array binding signal intensity
1,B1,1.5

# Target: SpSla1-D3
# Experiment: as above
# In short: as §1
row,Binder,SPOT peptide array binding signal intensity
1,B1,62
